# According to PubChem BioAssay (NCATS):
# Unmarked numbers belong to inactive results. How the calls were made is not given here.
# Tested on: HIV-1 nucleocapsid protein NCp7 (binding to TG oligonucleotide)
# Assay: HIV Nucleocapsid (AID 346);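 further: potency is for inhibitors that block NC binding and lower polarization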
# Settings: HIV-1 NC / fluorescein-TGTGTGTG probe, fluorescence polarization
# In short: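 10 nM TG4xF probe with 100 nM nucleocapsid protein in high-salt Hepes pH 7.5 (250mM NaCl) containing 1uM ZnCl2 and reducing agents. Compound inhibition of binding was read as fluorescein polarization after 1 hr at room temperature.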
# Potency means the concentration at half of the fitted maximal effect.
row,SMILES,Potency
1,COc1cccc(-c2nc(NCc3cccnc3)c3ccccc3n2)c1,> 20 µM
2,Cn1cccc1C(=O)N1CCC2(CCCN(Cc3nccs3)C2)CC1,> 20 µM
3,COc1ccc(C(=O)N2CCC3(CC2)CN(c2ccc(-c4ccccc4)cc2)C3)cc1,> 20 µM
4,CN(C)Cc1ccccc1-c1nc(N(C)C)c2ccccc2n1,> 20 µM
5,COc1ccccc1CNc1ncnc2ccc(-c3c(C)noc3C)cc12,> 20 µM
6,CN(C)c1ncc2nc(-c3ccc(Cl)cc3)c(=O)n(CCC#N)c2n1,> 20 µM
7,Cn1c(=O)c(-c2ccccc2)nc2cnc(N3CCNCC3)nc21,> 20 µM
8,COc1ccccc1CN1CCCC2(CCN(S(C)(=O)=O)CC2)C1,> 20 µM
9,COc1ccc(C(=O)N2CCC3(CC2)CN(C(=O)NC(C)C)C3)cc1,> 20 µM
10,CC(C)CN1CCC2(CC1)CCN(C(=O)c1ccncc1)CC2,> 20 µM
11,CCNc1ncc2nc(-c3ccc(OC)cc3)c(=O)n(CCOC)c2n1,> 20 µM
12,c1ccc2c(NC3CCNCC3)nc(-c3ccoc3)nc2c1,> 20 µM
13,COC(=O)N1CCC2(CCCN(Cc3ccc(C#N)cc3)C2)CC1,> 20 µM
14,O=c1c(-c2cc(F)cc(F)c2)nc2cnc(N3CCNCC3)nc2n1C1CC1,> 20 µM
15,CN(C)Cc1ccccc1-c1cncnc1Nc1ccncc1,> 20 µM
16,COc1ccccc1CN1CC[C@@]2(CCCN(C(=O)c3cccn3C)C2)C1,> 20 µM
